Laboratory results from PubChem BioAssay (NCATS).
Records with an inconclusive call do not appear. Where a call stands in place of a potency, no number is given. Unmarked numbers belong to inactive results. Activity calls are given as the source filed them. Calls come from the whole dose curve; as a rule, active = well fitted inhibition curve with a large enough effect; inconclusive = small, poorly fitted or top-dose-only effect; inactive = no such curve, though single readings can be large or run the other way.

The compounds below were run on Zika virus NS2B-NS3 protease (linked construct) (assay: Primary screen NINDS Rhodamine qHTS for Zika virus inhibitors (AID 1347160; note: nearly all actives have a fitted effect of over 55% in size)). Settings: purified NS2B-NS3 protease, Rhodamine110 substrate fluorescence; series mostly up to 57.1 µM.
Outline: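 Rhodamine110-peptide cleavage (1.5 µM substrate) by 25 nM linked NS2B-NS3 enzyme at pH 8.0 (Tris, Tween 20), after 15 min RT preincubation with compounds; 15-min fluorescence change normalized to controls and Hill-fitted.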
CC1OC(O[C@H]2[C@@H](O)C[C@@]3(C)C([C@H](O)C[C@]4(C)C3CC=C3C5CC(C)(C)CC[C@]5(C(=O)OC5OC(CO)C(O)C(O)C5OC5OCC(OC6OCC(OC7OCC(O)C(O)C7O)C(O)C6O)C(OC6OCC(O)(CO)C6O)C5O)CC[C@]34C)[C@]2(C)CO)C(O)C(O)C1O (stereo partly drawn) showed an activity change, negative = inhibition of -1.39% [at 10.7 µM]. With C[C@]12CCC[C@](C)(C(=O)O)C1CCC13C=C(CO)C(CCC12)C3 (stereo partly drawn) the Potency was “inactive”. For C1CCN2CC3C[C@@H](CN4CCCC[C@@H]34)[C@H]2C1, the Potency was “inactive”. With CCOC(=O)Nc1nc2ccccc2[nH]1 the Potency was “inactive”. CC(=O)N1c2ccccc2C2(O)CC3C(=O)NC(CC(C)C)C(=O)N3C12 (stereo not drawn) was tested, and the Potency was “inactive”. CC(C)=CC/C=C(/C)[C@H]1CC[C@]2(C)[C@@H]1[C@H](O)CC1[C@@]3(C)CC[C@H](O)C(C)(C)[C@@H]3[C@@H](O[C@@H]3O[C@H](CO)[C@@H](O)[C@H](O)[C@H]3O[C@@H]3O[C@@H](C)[C@H](O)[C@@H](O)[C@H]3O)C[C@]12C (stereo partly drawn) was tested, and the Potency was “inactive”. C=C(C)C(=O)O[C@H]1C[C@@](C)(OC(C)=O)[C@@]2(O)CC[C@@](C)(O)[C@H](OC(C)=O)[C@@]23OC(=O)C(COC)=C13 was tested, and the Potency was “inactive”. With CCn1c2ccccc2c2cc(CNC)ccc21 the Potency was “inactive”. With O=C1[C@H](O[C@@H]2O[C@H](CO)[C@@H](O)[C@H](O)[C@H]2O)Oc2ccccc2N1O the Potency was “inactive”. For CC(=O)c1c(C)cc(O[C@@H]2O[C@H](CO)[C@@H](O)[C@H](O)[C@H]2O)cc1O, the Potency was “inactive”. For CC(=O)OC1C(O)CC(O[C@@H]2O[C@H](CO)[C@@H](O)[C@H](O)[C@H]2O)C2CCC3C(=O)OC(c4ccoc4)CC3(C)C21 (stereo partly drawn), the Potency was “inactive”. For CC(C)=CCC[C@](C)(O[C@@H]1O[C@H](CO[C@@H]2OC[C@@H](O)[C@H](O)[C@H]2O)[C@@H](O)[C@H](O)[C@H]1O)[C@H]1CC[C@]2(C)[C@@H]1[C@H](O)C[C@@H]1[C@@]3(C)CC[C@H](O[C@@H]4O[C@H](CO)[C@@H](O)[C@H](O)[C@H]4O[C@@H]4O[C@H](CO)[C@@H](O)[C@H](O)[C@H]4O)C(C)(C)[C@@H]3CC[C@]12C, the Potency was “inactive”. For Cc1cc(O)c(C(C)C)cc1O[C@@H]1O[C@H](CO)[C@@H](O)[C@H](O)[C@H]1O, the Potency was “inactive”. In the case of Cc1c(CN(C)C(=O)/C=C/c2cnc3c(c2)CCC(=O)N3)oc2ccccc12, the Potency was “inactive”. In the case of COC12CC3C(C(C)C1=CC(=O)O2)C(O)C(OC(C)=O)C1C(C)(C)C(OC(C)=O)CCC31C (stereo not drawn), the Potency was “inactive”. CC1CCC2C(C)(C)C(O)CCC2(C)C12Cc1c(O)cc3c(c1O2)CN(C(CCC(N)=O)C(=O)O)C3=O (stereo not drawn) was tested, and the Potency was “inactive”. In the case of O=C(O)c1n[nH]c2c1C[C@H]1C[C@@H]21, the Potency was “inactive”. In the case of NC(Cc1c[nH]c2ccccc12)C(=O)NC(CCC(=O)O)C(=O)O (stereo not drawn), the Potency was “inactive”. With COC(=O)C1=CO[C@@H](O[C@@H]2O[C@H](CO)[C@@H](O)[C@H](O)[C@H]2O)[C@@H]2[C@@H](C)[C@@H](O)C[C@H]12 the Potency was “inactive”. In the case of CO[C@@]12CC3[C@@H]([C@@H](O)[C@@H](OC(C)=O)C4[C@](C)(COC(C)=O)CCC[C@]34C)[C@@H](C)C1=CC(=O)O2 (stereo partly drawn), the Potency was “inactive”. COc1cc(NC(=O)c2ccccn2)ccc1Cl was tested, and the Potency was “inactive”. With COc1c(C)c(OCC=C(C)C)cc2c1C(=O)NC2=O the Potency was “inactive”. For C/C(=C\CCC(C)(O)c1ccc(C)cc1)C(=O)O (stereo not drawn), the Potency was “inactive”.
